# Screening results deposited in PubChem BioAssay by National Center for Advancing Translational Sciences (NCATS).
# A selection: hits, their analogues and other compounds. The true share with any hit is near 2.7%.
# S2 tox: viability counter-screen for ATXN expression inhibitors; S2 cells (HEK-293 line with an ATXN2-luciferase reporter) viability, CellTiter-Fluor protease fluorescence, 24 h; Potency, µM (highest dose often 56.7 µM), usual class: cytotoxic; 400,000 compounds, 0.49% hits; AID 651635; further: nearly all actives have a fitted effect of over 40% in size
# ALOX12 inh: blocks human arachidonate 12S-lipoxygenase; P18054; purified 12hLO, xylenol orange hydroperoxide absorbance; Potency, µM (highest dose often 108 µM), inactives show top-dose activity change, negative = inhibition, usual class: inhibitors; 580,000 compounds, 1.1% hits; AID 1671190; further: on the % scale 0 is the no-effect control and ±100 the full control effect
# Target sequence (P18054 whole entry, looked up): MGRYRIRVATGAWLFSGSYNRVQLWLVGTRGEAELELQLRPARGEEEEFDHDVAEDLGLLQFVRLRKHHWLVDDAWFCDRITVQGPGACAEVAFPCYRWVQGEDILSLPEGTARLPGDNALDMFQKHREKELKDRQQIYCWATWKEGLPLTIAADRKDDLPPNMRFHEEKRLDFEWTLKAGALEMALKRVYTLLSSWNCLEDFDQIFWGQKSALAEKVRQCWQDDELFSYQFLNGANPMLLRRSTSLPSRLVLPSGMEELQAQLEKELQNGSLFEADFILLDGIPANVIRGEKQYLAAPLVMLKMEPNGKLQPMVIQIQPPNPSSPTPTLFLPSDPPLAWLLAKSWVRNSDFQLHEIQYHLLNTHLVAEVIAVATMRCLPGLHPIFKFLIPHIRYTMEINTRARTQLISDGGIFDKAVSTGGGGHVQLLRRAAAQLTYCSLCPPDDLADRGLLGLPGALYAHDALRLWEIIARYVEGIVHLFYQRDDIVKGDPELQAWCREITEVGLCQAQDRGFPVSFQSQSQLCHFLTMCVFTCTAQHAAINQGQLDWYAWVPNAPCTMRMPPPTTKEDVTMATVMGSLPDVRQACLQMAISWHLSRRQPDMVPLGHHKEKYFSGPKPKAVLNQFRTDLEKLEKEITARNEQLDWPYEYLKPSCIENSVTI
#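 Hydroperoxide product was detected by ferrous iron/xylenol orange as the 573 to 405 nm absorbance ratio. Arachidonic acid at 40 uM (final) was turned over for 30 min at room temperature by 150 nM human 12hLO, pH 7.0 Hepes buffer, after 15 min compound preincubation.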
# ATXN2 expr inh: ATXN2 expression inhibition; 360,000 compounds, 0.72% hits; HEK-293 ATXN2-luciferase reporter, luminescence, 24 h; Potency, µM (titrated, usually from 57 µM), for inactives: at the highest dose activity change, negative = inhibition, most hits filed as inhibitors; further: on the % scale 0 is the no-effect control and ±100 the full control effect; nearly all actives have a fitted effect of over 55% in size
#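 qHTS (up to 57 uM final) was run with 24 h compound exposure of reporter cells at 37 °C. Each well was multiplexed: SteadyGlo luminescence measured ATXN2-luciferase expression after a fluorogenic Gly-Phe-AFC viability readout (25 uM final).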
# TGFb inhibitor: blocks TGF-b signaling | HepG2 CAGA-GFP TGF-b/SMAD3 reporter, GFP fluorescence, 18 h; TGF-beta stimulated, 500 pg/mL final | Potency, µM (series often up to 46.1 µM), for inactives: at the highest dose activity, negative = inhibition, usual class: inhibitors | 410,000 compounds, 1.2% hits | AID 588855; further: on the % scale 0 is the no-effect control and ±100 the full control effect; nearly all actives have a fitted effect of over 65% in size
#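 First, reporter cells (HEPG2 CAGA-GFP) rested 2 h at 37 degrees C. Next, compounds were pinned in and TGF-beta added to 500 pg/mL final. After 18 h, GFP was imaged per cell and summed per well.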
# HepG2 tox: counter-screen for TGF-b inhibitors: cytotoxicity in HepG2 cells; HepG2 CAGA-GFP viability, ATP luminescence, 18 h; Potency, µM (doses to about 46.1 µM), for the others: top-dose activity change, negative = cytotoxicity, usual class: cytotoxic; 410,000 compounds, 0.76% hits
#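 HepG2 CAGA-GFP cells (1000/well, DMEM with 1% FBS) received compound, then TGF-beta at 500 pg/mL final, and were incubated 18 hours at 37 degrees C. Viability was read by CellTiter-Glo luminescence. Media-only wells were set as complete cell-killing and DMSO as no toxicity.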
# * hit, by the source's call; i = inactive; ? = inconclusive; . = not tested or not shown; [ ] = remark or other dose. The call rests on the fitted dose curve; in most records, active means well fitted curve in the direction sought with a large enough effect; inconclusive means small, poorly fitted or top-dose-only effect, or another doubt; inactive means no such curve, though single readings can be large; an effect the other way counts as inactive or inconclusive. Potency means the concentration at half of the fitted maximal effect.
SMILES,S2 tox,ALOX12 inh,ATXN2 expr inh,TGFb inhibitor,HepG2 tox
CC(C)=CCCC1(C)C=Cc2c(c(C)cc3c2[nH]c2cc(O)ccc23)O1 (centres undefined),28µM*,?,?,11µM*,11µM*
Clc1cc(Cl)cc(OCc2cc(-c3ccco3)on2)c1,.,6%,.,.,.
COc1ccc(C2C(C#N)=C(N)SC(N)=C2C#N)cc1OC,i,?,-2%,-8%,-7%
CCc1ccc(/C=C/C(=O)C2C(=O)c3ccccc3C2=O)cc1,i,?,?,0%,-34%
Oc1cccc(-c2nc3ncccn3c2Nc2cccc(C(F)(F)F)c2)c1,?,?,?,13µM*,-69%
Fc1ccc(N/N=C/C=C/c2ccccc2)c(F)c1,i,40µM*,6%,3%,-4%
CN(Cc1cc(=O)n2cc(Cl)ccc2n1)Cc1ccc(F)cc1F,.,15%,.,.,.
Cc1ccccc1OCC(=O)OCC(=O)Nc1ncc(Cl)c(C)c1Cl,i,8.9µM*,3%,0%,8%
Cc1ccc(CN(C(=O)c2cc(=O)c3cc(Cl)c(C)cc3o2)c2ccccn2)o1,.,25µM*,.,.,.
Clc1ccc(-c2csc(NC3CC3)n2)cc1Cl,.,10µM*,.,.,.
O=C(Nc1cc(Cl)ccc1O)c1cc(-c2ccco2)on1,i,?,57%,?,-15%
O[C@@H]1[C@@H](Cn2cc(-c3cccnc3)nn2)C[C@@H](NCc2nccs2)[C@@H]1O,.,0%,.,.,.
CC(O)CN1C(=O)C(CC(=O)Nc2ccc(Cl)cc2)SC1=Nc1ccccc1 (centres undefined),?,.,?,11µM*,-67%
Cc1cc(C)n(CCC(=O)N/N=C/c2ccc(O)cc2)n1,i,2%,-24%,1%,-3%
Cc1oc(-c2ccc(Cl)cc2)nc1CSc1nc2c(c(=O)[nH]1)CCC2,.,23%,.,.,.
CCN(CC)CCNC(=O)c1ccc(NC(=O)c2cccc(S(=O)(=O)N3c4ccccc4CC3C)c2)cc1 (centres undefined),?,-9%,?,?,10µM*
Cc1ccccc1CC(=O)NCCc1cccnc1,.,0%,.,.,.
CCCCCC(C)NCc1sccc1C (centres undefined),.,0.45µM*,.,.,.
O=C(c1ccc2ncccc2c1)N1CCCCCC1c1nnc(-c2ccccc2)o1 (centres undefined),.,23%,.,.,.
Cc1oc2cc(OCCN3CCN(CCO)CC3)ccc2c(=O)c1-c1ccc(Br)cc1,.,35µM*,.,.,.
NC(c1csc(NC(=O)c2cccc(OC(F)(F)F)c2)n1)c1ccccc1Cl (centres undefined),?,?,32µM*,11µM*,-84%
N=C1/C(=C\c2ccc(-c3cc(Cl)cc(Cl)c3)o2)C(=O)N=C2SC=C(c3ccccc3)N12,?,?,3%,6%,29%
COc1ccc2nc(N3C(=O)C(O)=C(C(=O)c4ccco4)C3c3ccc(C)o3)sc2c1 (centres undefined),i,?,-2%,-28%,-21%
Cc1ccc2nc(N3C(=O)C(O)=C(C(=O)c4ccc(C)o4)C3c3ccc(O)cc3)sc2c1 (centres undefined),?,28µM*,7%,-24%,-10%
C[C@@]12CCC[C@H]1[C@@H]1CC[C@H]3C[C@@H](O)CC[C@]3(C)[C@H]1CC2,25µM*,-4%,12%,.,.
SMILES,S2 tox,ALOX12 inh,ATXN2 expr inh,TGFb inhibitor,HepG2 tox
O=C1CC(Nc2ccc(N3CCOCC3)cc2)C(=O)N1c1ccccc1F (centres undefined),i,16µM*,-10%,-24%,-8%
Cc1ccc(N2N=C(c3ccc(F)cc3)CC2c2ccco2)cc1 (centres undefined),?,25µM*,-20%,-22%,-25%
NC(=O)C1=C(Nc2ccc(F)cc2F)c2ccccc2S1(=O)=O,.,10%,.,.,.
N#CC1=C(N)OC2=C(C(=O)CC(c3ccccc3)C2)C1c1ccoc1 (centres undefined),i,-19%,-5%,-6%,14%
O=[N+]([O-])c1ccc(S(=O)(=O)Nc2ccc(-c3csc(-c4ccccc4)n3)cc2)cc1,.,7%,.,.,.
COCCNC(=O)NC(=O)CN(CC(C)C)C1CC1,.,-19%,.,.,.
O=C(Nc1ccc2c(c1)OCO2)Nc1ccc2c(c1)OCO2,i,-1%,12%,-2%,-12%
